# PMC5540273 (PLoS ONE, 2017)
# Values joined by “and” are separate entries in the source; they are usually repeats but may differ in a detail not shown here. Equal entries are not always repeated. Where two headings read alike, the source gives them in different places.
# How the values were obtained:
# LYN = details: concentration: 1 μM, replicates: in singlicate; n = 1
# LZK = tested on: T1, LZK; details: concentration: 1 μM, replicates: in singlicate; n = 1
# T1 construct: gene MAP3K13
# MAK = details: n = 1
# MAP3K15 = details: n = 1
# MAP3K1 = details: n = 1
# MAP3K2 = details: n = 1
# MAP3K3 = details: concentration: 1 μM, replicates: in singlicate; n = 1
# MAP3K4 = details: n = 1
# MAP4K2 = details: concentration: 1 μM, replicates: in singlicate; n = 1
# MAP4K3 = details: n = 1
# [1] = concentration: 1 μM, replicates: in singlicate
# [2] = concentration: 1 μM,replicates: in singlicate, 1 µM
# 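Note: KINOMEscan kinase panel screen.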
compound,measurement,setting,value
CCn1c(-c2cccnc2O)nc2cnccc21 [SB-736715],%Inh,LYN,0%
same,%Inh,LZK,11%
same,%Inh,MAK; [1],13%
same,%Inh,MAP3K15; [1],0%
same,%Inh,MAP3K1; [1],0%
same,%Inh,MAP3K2; [1],0%
same,%Inh,MAP3K3,0%
same,%Inh,MAP3K4; [1],0%
same,%Inh,MAP4K2,0%
same,%Inh,MAP4K3; [1],0%
CSc1nn2c(=O)cc(N3CCOCC3)nc2n1Cc1cccc(C(F)(F)F)c1C [GSK2363608],%Inh,LYN,0%
same,%Inh,LZK,0%
same,%Inh,MAK; [2],24% and 15%
same,%Inh,MAP3K15; [2],5% and 0%
same,%Inh,MAP3K1; [2],12% and 6%
same,%Inh,MAP3K2; [2],10% and 13%
same,%Inh,MAP3K3,0%
same,%Inh,MAP3K4; [2],18% and 30%
same,%Inh,MAP4K2,0%
same,%Inh,MAP4K3; [2],0% and 10%
CCCc1ccc(S(=O)(=O)NC2CCN(c3ccnc(Nc4ccc(F)cc4)n3)C2)cc1 (centres unmarked) [GSK1379715],%Inh,LYN,0%
same,%Inh,LZK,0%
same,%Inh,MAK; [1],60%
same,%Inh,MAP3K15; [1],0%
same,%Inh,MAP3K1; [1],15%
same,%Inh,MAP3K2; [1],2%
same,%Inh,MAP3K3,0%
same,%Inh,MAP3K4; [1],44%
same,%Inh,MAP4K2,0%
same,%Inh,MAP4K3; [1],1%
O=C(Nc1n[nH]c2nc(-c3nccs3)c(Br)cc12)C1CCCC1 [SB-742609],%Inh,LYN,0%
same,%Inh,LZK,0%
same,%Inh,MAK; [1],75%
same,%Inh,MAP3K15; [1],6%
same,%Inh,MAP3K1; [1],15%
same,%Inh,MAP3K2; [1],5%
same,%Inh,MAP3K3,0%
same,%Inh,MAP3K4; [1],28%
same,%Inh,MAP4K2,0%
same,%Inh,MAP4K3; [1],0%
Fc1cc(Cl)ccc1Nc1ccnc2cc(-c3ccc(CN4CCCCC4)o3)ccc12 [GW560116],%Inh,LYN,0%
same,%Inh,LZK,7%
same,%Inh,MAK; [1],52%
same,%Inh,MAP3K15; [1],0%
same,%Inh,MAP3K1; [1],0%
same,%Inh,MAP3K2; [1],0%
same,%Inh,MAP3K3,0%
same,%Inh,MAP3K4; [1],0%
same,%Inh,MAP4K2,0%
same,%Inh,MAP4K3; [1],0%
Clc1cc(Cl)cc(Nc2ccnc(Nc3cc(Cl)cc(Cl)c3)n2)c1 [GSK175726],%Inh,LYN,23%
same,%Inh,LZK,0%
same,%Inh,MAK; [1],25%
same,%Inh,MAP3K15; [1],0%
same,%Inh,MAP3K1; [1],0%
same,%Inh,MAP3K2; [1],0%
same,%Inh,MAP3K3,0%
same,%Inh,MAP3K4; [1],0%
same,%Inh,MAP4K2,0%
same,%Inh,MAP4K3; [1],0%
CC(C)(C)c1ccc(C(=O)Nc2cn3cc(Cl)ccc3n2)cc1,%Inh,LYN,8%
same,%Inh,LZK,0%
same,%Inh,MAK; [1],15%
same,%Inh,MAP3K15; [1],1%
same,%Inh,MAP3K1; [1],0%
same,%Inh,MAP3K2; [1],45%
same,%Inh,MAP3K3,0%
same,%Inh,MAP3K4; [1],0%
same,%Inh,MAP4K2,0%
same,%Inh,MAP4K3; [1],0%
Cn1ccc2ncnc(Oc3ccc(Nc4nc5ccccc5[nH]4)cc3)c21,%Inh,LYN,0%
same,%Inh,LZK,0%
same,%Inh,MAK; [1],5%
same,%Inh,MAP3K15; [1],0%
same,%Inh,MAP3K1; [1],0%
same,%Inh,MAP3K2; [1],0%
same,%Inh,MAP3K3,0%
same,%Inh,MAP3K4; [1],0%
same,%Inh,MAP4K2,0%
same,%Inh,MAP4K3; [1],9%
Cc1cccc(-c2nc(-c3ccc(S(C)(=O)=O)cc3)sc2-c2ccnc(NCCc3ccccc3)c2)c1,%Inh,LYN,5%
same,%Inh,LZK,2%
same,%Inh,MAK; [1],0%
same,%Inh,MAP3K15; [1],10%
same,%Inh,MAP3K1; [1],0%
same,%Inh,MAP3K2; [1],0%
same,%Inh,MAP3K3,0%
same,%Inh,MAP3K4; [1],16%
same,%Inh,MAP4K2,15%
same,%Inh,MAP4K3; [1],0%
CC(C)(C)c1ccc(C(=O)Nc2cn3cc(-c4cccnc4)ccc3n2)cc1,%Inh,LYN,16%
same,%Inh,LZK,0%
same,%Inh,MAK; [1],46%
same,%Inh,MAP3K15; [1],46%
same,%Inh,MAP3K1; [1],1%
same,%Inh,MAP3K2; [1],9%
same,%Inh,MAP3K3,26%
same,%Inh,MAP3K4; [1],17%
same,%Inh,MAP4K2,0%
same,%Inh,MAP4K3; [1],5%
COc1cccc(NC(=O)NC2CCN(c3ccnc(Nc4ccc(F)cc4)n3)C2)c1 (centres unmarked) [GSK1379721],%Inh,LYN,0%
same,%Inh,LZK,17%
same,%Inh,MAK; [1],32%
same,%Inh,MAP3K15; [1],0%
same,%Inh,MAP3K1; [1],5%
same,%Inh,MAP3K2; [1],0%
same,%Inh,MAP3K3,0%
same,%Inh,MAP3K4; [1],13%
same,%Inh,MAP4K2,2%
same,%Inh,MAP4K3; [1],0%
COc1cccc(-c2cc(-c3c[nH]nc3-c3ccccn3)ccn2)c1 [GW680338],%Inh,LYN,26%
same,%Inh,LZK,28%
same,%Inh,MAK; [1],100%
same,%Inh,MAP3K15; [1],0%
same,%Inh,MAP3K1; [1],15%
same,%Inh,MAP3K2; [1],0%
same,%Inh,MAP3K3,0%
same,%Inh,MAP3K4; [1],15%
same,%Inh,MAP4K2,8%
same,%Inh,MAP4K3; [1],0%
O=S(=O)(c1ccc(-c2ccnc3[nH]ccc23)cc1)N1CCCC1 [GSK846226],%Inh,LYN,0%
same,%Inh,LZK,0%
same,%Inh,MAK; [1],24%
same,%Inh,MAP3K15; [1],0%
same,%Inh,MAP3K1; [1],14%
same,%Inh,MAP3K2; [1],7%
same,%Inh,MAP3K3,0%
same,%Inh,MAP3K4; [1],0%
same,%Inh,MAP4K2,0%
same,%Inh,MAP4K3; [1],0%
Cn1ccc2ncnc(Oc3cccc(C(=O)Nc4ccccc4)c3)c21,%Inh,LYN,9%
same,%Inh,LZK,0%
same,%Inh,MAK; [1],8%
same,%Inh,MAP3K15; [1],0%
same,%Inh,MAP3K1; [1],0%
same,%Inh,MAP3K2; [1],11%
same,%Inh,MAP3K3,0%
same,%Inh,MAP3K4; [1],0%
same,%Inh,MAP4K2,2%
same,%Inh,MAP4K3; [1],15%
Cc1c(Cn2ccn3c(=O)cc(N4CCOCC4)nc23)cccc1C(F)(F)F [GSK2289044],%Inh,LYN,22%
same,%Inh,LZK,0%
same,%Inh,MAK; [1],20%
same,%Inh,MAP3K15; [1],0%
same,%Inh,MAP3K1; [1],15%
same,%Inh,MAP3K2; [1],7%
same,%Inh,MAP3K3,0%
same,%Inh,MAP3K4; [1],20%
same,%Inh,MAP4K2,1%
same,%Inh,MAP4K3; [1],0%
O=C(O)COc1ncnc2cc(-c3ccc4[nH]ncc4c3)sc12,%Inh,LYN,0%
same,%Inh,LZK,39%
same,%Inh,MAK; [1],2%
same,%Inh,MAP3K15; [1],53%
same,%Inh,MAP3K1; [1],22%
same,%Inh,MAP3K2; [1],13%
same,%Inh,MAP3K3,9%
same,%Inh,MAP3K4; [1],4%
same,%Inh,MAP4K2,1%
same,%Inh,MAP4K3; [1],0%
O=C(Nc1ccc2c(c1)OCO2)NC1CCN(c2ccnc(Nc3ccc(F)cc3)n2)C1 (centres unmarked) [GSK1379724],%Inh,LYN,0%
same,%Inh,LZK,0%
same,%Inh,MAK; [1],0%
same,%Inh,MAP3K15; [1],0%
same,%Inh,MAP3K1; [1],11%
same,%Inh,MAP3K2; [1],6%
same,%Inh,MAP3K3,0%
same,%Inh,MAP3K4; [1],40%
same,%Inh,MAP4K2,0%
same,%Inh,MAP4K3; [1],0%
